The source of these data is PubChem BioAssay (NCI).

This is part of a sample that, as a whole, favours compounds with a hit. Of some 79,000 tested, about 15% had one in any assay. A number with no mark means an inactive call. Active and inactive are the calls of the source. Rule as the data show it: active = growth inhibition above about 70%; inactive = the rest.

The nature of experiment [1]: NCI Yeast Anticancer Drug Screen. Data for the rad50 strain (AID 155).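 Also: 0% = growth of vehicle-only cultures of the same strain.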 The conditions noted are these: S. cerevisiae rad50 strain growth inhibition; at 50.0 µM; stronger effect = higher value. The essentials: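 Growth of the mutant yeast was measured after compound exposure and referenced to vehicle-treated cultures.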
Experiment [2] is described as follows: NCI Yeast Anticancer Drug Screen. Data for the mec2-1 strain (AID 157). The conditions noted are these: S. cerevisiae mec2-1 strain, at 50.0 µM, stronger effect = higher value. The essentials: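 Cells of the genetically defined mec2-1 yeast strain are incubated with test compound. Inhibition of growth is calculated against vehicle-treated controls.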
Experiment [3] in a line: NCI Yeast Anticancer Drug Screen. Data for the sgs1 mgt1 strain (AID 161).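 Also: 0% = growth of cultures given vehicle only.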 The conditions noted are these: S. cerevisiae sgs1 mgt1 strain, at 50.0 µM, stronger effect = higher value. The essentials:
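Test agents were incubated with a DNA-repair-mutant yeast strain. Growth was then read and compared against vehicle-treated controls.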

The nature of experiment [4]: NCI Yeast Anticancer Drug Screen. Data for the cln2 rad14 strain (AID 165).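 Also: 0% = growth equal to vehicle treated cultures.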 The conditions noted are these: S. cerevisiae cln2 rad14 strain, at 50.0 µM, stronger effect = higher value. The essentials: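 The screen exposed genetically defined yeast (cln2 rad14) to test compounds and scored growth inhibition relative to vehicle-treated controls.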
A short description of experiment [5]: NCI Yeast Anticancer Drug Screen. Data for the bub3 strain (AID 167). The conditions noted are these: S. cerevisiae bub3 mutant strain, at 50.0 µM, stronger effect = higher value. The essentials: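 Whole-cell yeast assay. The mutant strain was incubated with compounds, and growth inhibition was determined by comparison with vehicle-treated cells.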
Experiment [6] is described as follows: NCI Yeast Anticancer Drug Screen. Data for the mlh1 rad18 strain (AID 175). The conditions noted are these: S. cerevisiae mlh1 rad18 strain growth inhibition; at 50.0 µM; stronger effect = higher value. A digest of the protocol:
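Compound-treated yeast growth, normalised to vehicle controls. Strain bears defined DNA repair mutations.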

In the case of `Nc1cc(S(=O)(=O)O)cc2ccc(S(=O)(=O)O)cc12`, the growth inhibition is -4.15% in experiment [1]; 6.75% in experiment [2]; -14.6% in experiment [3]; -4.35% in experiment [4]; -5.65% in experiment [5]; 3.95% in experiment [6].

On to `Cn1c2ccccc2c2nnc(N/N=C/c3cccnc3)nc21`, for which the growth inhibition was -39.1% in experiment [1]; -36.5% in experiment [2]; -17.4% in experiment [3]; -44.6% in experiment [4]; -5.05% in experiment [5]; -5.7% in experiment [6].

`O=C1CN(c2cccc(Cl)c2)C(=O)CN1NCNN1CC(=O)N(c2cccc(Cl)c2)CC1=O`: the growth inhibition in experiment [1] was -12.8%; in experiment [2] it was -0.1%; in experiment [3], 3.9%; in experiment [4] it was 6.65%; in experiment [5], -6.8%; in experiment [6], 2.75%.

Take `NC(=O)c1ccc[n+](-c2ccc([N+](=O)[O-])cc2[N+](=O)[O-])c1`: the growth inhibition in experiment [1] was 79.3% (active); in experiment [2] it was 54.6%; in experiment [3] it was 80.2% (active); in experiment [4], 39.8%; in experiment [5], 17.3%; in experiment [6] it was 63.4%.

Regarding `CC(C)(C)OC[C@H](O)CC#N`, the growth inhibition is -8.2% in experiment [1]; -61.4% in experiment [2]; -36.1% in experiment [3]; -20.4% in experiment [4]; -30.8% in experiment [5]; -26.4% in experiment [6].

For `CC1(C(Cl)Cl)C=CC(=O)c2ccccc21` (stereo not given), the growth inhibition in experiment [1] was 37%; in experiment [2], 35.6%; in experiment [3] it was 21.4%; in experiment [4], 15.3%; in experiment [5], 12.3%; in experiment [6] it was 4.9%.

Consider `CC(=O)NCc1cccc([N+](=O)[O-])c1`, for which the growth inhibition is 18.4% in experiment [1]; -12.9% in experiment [2]; 27.3% in experiment [3]; 2.45% in experiment [4]; 17.7% in experiment [5]; 13.2% in experiment [6].

Take `Cc1cc(O)c(C=NC(=S)c2ccccc2)c(=O)o1`: the growth inhibition in experiment [1] is -14.1%; in experiment [2], -32%; in experiment [3], 10.2%; in experiment [4], 5.3%; in experiment [5], 4.55%; in experiment [6], -40.4%.

Take `C[N+]1(C)CCCC(CN2c3ccccc3Sc3ccccc32)C1` (stereo not given): the growth inhibition was 10.8% in experiment [1]; -3.85% in experiment [2]; 7.85% in experiment [3]; -13.4% in experiment [4]; 5.9% in experiment [5]; 15.4% in experiment [6].

For the compound `CCOC(=O)c1nc2c(n(O)c1=N)CCC/C2=N\O`, the growth inhibition was 4.1% in experiment [1]; -1.6% in experiment [2]; -8.8% in experiment [3]; 14.2% in experiment [4]; 3.8% in experiment [5]; 5.45% in experiment [6].

Consider `CCOC(=O)c1ccc(NCc2nc3ccccc3nc2C)cc1`, for which the growth inhibition in experiment [1] was -17.8%; in experiment [2], -4%; in experiment [3], -18%; in experiment [4], -29.1%; in experiment [5] it was 1.95%; in experiment [6], -19.2%.

Turning to `O=C1NC(=O)C(c2ccc(O)cc2)N1` (stereo not given), the growth inhibition in experiment [1] is -21.1%; in experiment [2], -14.8%; in experiment [3], -4.6%; in experiment [4], -30.9%; in experiment [5], 0.2%; in experiment [6] it was -10.2%.

As to `O=S(=O)(CS(=O)(=O)Nc1ccccc1)Nc1ccccc1`, the growth inhibition in experiment [1] was 21.1%; in experiment [2] it was 26.9%; in experiment [3], 21.7%; in experiment [4], -4.45%; in experiment [5] it was 11.3%; in experiment [6], 21.3%.

Turning to `CC(C)(O)CC(C)(c1ccccc1)c1ccccc1`, the growth inhibition in experiment [1] is -9.95%; in experiment [2], 0.75%; in experiment [3], -1.25%; in experiment [4], -39%; in experiment [5], -13.1%; in experiment [6], -15.2%.

As to `CCO[Si](CCCN)(OCC)OCC`, the growth inhibition in experiment [1] was -37.5%; in experiment [2], -58.2%; in experiment [3], -36.2%; in experiment [4] it was 0.95%; in experiment [5], -22.1%; in experiment [6] it was -33.8%.

On to `Nc1ccc(S(=O)(=O)N/N=C/c2ccccc2)cc1`, for which the growth inhibition was 10.2% in experiment [1]; -0.4% in experiment [2]; 12.1% in experiment [3]; 34.4% in experiment [4]; -34% in experiment [5]; 29.8% in experiment [6].

`O=C(O)C1C=CCC2C(O)C=CC(=O)C12` (stereo not given): the growth inhibition was -5.95% in experiment [1]; -31.2% in experiment [2]; -1.05% in experiment [3]; -2.4% in experiment [4]; -11% in experiment [5]; -5.9% in experiment [6].

Consider `O=C(CCC(=O)OCC1CCCO1)OCC1CCCO1` (stereo not given), for which the growth inhibition in experiment [1] was 1.15%; in experiment [2], 2.45%; in experiment [3], 4.7%; in experiment [4] it was 4.9%; in experiment [5], 5.75%; in experiment [6], -2.8%.

For `COC[N+](C)(C)C`, the growth inhibition in experiment [1] was -2.55%; in experiment [2], -6.25%; in experiment [3], -7.6%; in experiment [4] it was 2.4%; in experiment [5], 7.2%; in experiment [6], 10.5%.

`CCCC(=O)Nc1cc(C(=O)N2C[C@@H]3C[C@]34C2=CC(=O)c2[nH]cc(C)c24)n(COC)c1`: the growth inhibition was 26.5% in experiment [1]; 10.5% in experiment [2]; 30.6% in experiment [3]; 10.1% in experiment [4]; 8.9% in experiment [5]; 47.4% in experiment [6].
